Molecules are shown by their SMILES. The panel holds about 83,000 compounds, 20% with a hit somewhere; the sample as a whole holds those more often.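 Compound tested at a single concentration for 48 hours in 96-well plates; a percent growth value below 10 was scored as active.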 Activity calls are given as the source filed them.

The subject of this assay is HL-60(TB) leukemia. Nature of the assay: NCI-60 one-dose screen, 48 h (100 = growth as untreated, 0 = no growth, -100 = all killed). The following applies: 10 µM unless noted.
Take `COc1ccccc1/C=N\NC(=S)Nc1ccc(F)cc1`: the growth was 94.5% (inactive). With `CCN(CC)Cc1cccc(C(=O)OC)c1`, the growth was 83.2% (inactive). For `C=CCN(CC=C)C(=O)[C@H](CC)[C@@H]1CC[C@@H](C)[C@@H]([C@H](C)[C@@H](O)[C@@H](C)C(=O)[C@H](CC)C2O[C@]3(C=C[C@@H](O)[C@]4(CC[C@@](C)([C@H]5CC[C@](O)(CC)[C@H](C)O5)O4)O3)[C@H](C)C[C@@H]2C)O1` (stereo not given in full), the growth is -36.8% (active). In the case of `CCCCCCN1CCN(Cc2ccc(N(CC)CC)cc2)C(=O)C1=O`, the growth was -19.1% (active).

In the case of `O=C(CSc1nc2ccccc2[nH]1)Nc1cccc(Cl)c1`, the growth was 102% (inactive). In the case of `c1ccc2[nH]c(SSc3nc4ncncc4[nH]3)nc2c1` it was 17.1% (inactive).

For `Cc1occc1-c1nnc(SCC(=O)c2ccc(NC(=O)CC(C)C)cc2)o1`, the growth is 98.3% (inactive). Regarding `O=c1oc2ccc(I)cc2c(=O)n1-c1ccc(Br)cc1F`, the growth is -27.8% (active). As for `c1ccc(C(CC2=NCCCN2)c2ccccc2)cc1`, the growth was 71% (inactive). In the case of `NC1(N)C=CC2=C(C=C1)C1(N)C3=C(C=CC(N)(N)C=C3)N2C2(N)C3=C(C=CC(N)(N)C=C3)N1C1=C2C=CC(N)(N)C=C1` it was -2.73% (active). In the case of `CSc1ccccc1C#C/C=C\C#Cc1ccccc1N1CCCCC1=O` it was 107% (inactive); in that of `O=C(/C=C/c1ccccc1)c1ccc2ccccc2c1`, 56.1% (inactive). On to `O=C(O)c1cc2cc(OCc3ccccc3)ccc2[nH]1`, for which the growth is 112% (inactive). The figure for `N=C(N)c1ccc(-c2ccc(-c3cccs3)s2)s1` is -62% (active); for `Nc1c(C(=O)Nc2ccccc2)sc2nc3c(cc12)CCC3` it is 60.9% (inactive); for `COc1cc2c(c(OC)c1OC)C(=O)N[C@@H]1[C@@H](O)[C@@H](O)[C@H](O)C[C@@H]21` it is 99.3% (inactive). Turning to `COc1nccc2c(Sc3ccccc3)nc(N)nc12`, the growth is 97.6% (inactive).

For the compound `Brc1cccc(-c2cc(-c3ccc4c(c3)OCCO4)[nH]n2)c1`, the growth is 12.3% [25 µM] (inactive). In the case of `O=C(CCl)Nc1ccc2c(Nc3cc(O)ccc3Cl)ncnc2c1` it was -53.2% (active); in that of `Oc1ccc(C#CCOc2ccccc2)cc1CNCCN(Cc1ccccn1)Cc1ccccn1`, -13.6% (active); in that of `CCCCOc1cc(C(=O)NCCN(CC)CC)c2ccccc2n1`, 96.7% (inactive).

As for `COC(=O)c1nc(-c2ccc(C)cc2)oc1S(=O)(=O)c1ccc(Cl)cc1`, the growth is 51.8% (inactive).

For the compound `N=C(N)c1ccc(-c2ccc(-c3ccc(Cl)cc3)s2)s1`, the growth was -58.6% (active). For the compound `C[N+]1(CC2CO2)CCCCCC1` (stereo not given), the growth was 109% (inactive). The figure for `CCN(CC)CCCN1C(=O)c2c(c(C)c3c(oc4cc(OC)ccc43)c2C)C1=O` is 95% (inactive); for `CCCCCCCCN1C(=O)/C(=c2\sc3n(c2=O)C2C(NN=3)N(CC)C(=O)N2CC)c2ccccc21` (stereo not given) it is 114% (inactive); for `CC1(C)C2CCC(O)(C(=O)O)C1C2` (stereo not given) it is 107% (inactive). On to `Nc1nc(N)c2c(n1)NC(c1cccc(Nc3ccnc4cc(C(F)(F)F)ccc34)c1)CC(c1ccc(Br)cc1)=N2` (stereo not given), for which the growth was 43.1% (inactive). In the case of `O=S(=O)(NCCCNc1cc(-c2c(-c3cccc(O)c3)nc3sccn23)ccn1)c1cccc2ccccc12` it was 41.3% (inactive). In the case of `CN1C(=O)N(C)C2Nn3c(s/c(=C\c4ccccc4)c3=O)=NC21` (stereo not given) it was 95.2% (inactive); in that of `Cc1c(C)c2c(c(C)c1OCC(=O)O)CC[C@@](C)(CCC[C@@H](C)CCC[C@@H](C)CCCC(C)C)O2`, 1.94% [50 µM] (active); in that of `Nc1c(Br)cc(O)c2c1C(=O)c1ccccc1C2=O`, 41.9% (inactive). Consider `COc1ccc(-c2cc3c(oc2=O)-c2ccccc2OC3OC(C)=O)cc1` (stereo not given), for which the growth was 85.8% (inactive). In the case of `CC/C=C\C[C@H](O)C/C=C1/C(=O)C=C[C@@H]1C/C=C\CCCC(=O)OCCS(=O)(=O)c1ccccc1` it was 62.1% (inactive); in that of `Cc1nc([P+](c2ccccc2)(c2ccccc2)c2ccccc2)c(Sc2sc(-c3ccccc3)nc2[P+](c2ccccc2)(c2ccccc2)c2ccccc2)o1`, -17.9% (active); in that of `COc1cc(/C=C/C(=O)N2CCN(C(=O)/C=C/c3cc(OC)c(OC)c(OC)c3)CC2)cc(OC)c1OC`, 91.7% (inactive). In the case of `O=c1c2c3c(sc2n2c(-c4cn(-c5ccccc5)nc4-c4ccc(Cl)cc4)nnc2n1Cc1ccccc1)CCCC3` it was 102% (inactive). In the case of `Nc1nsc(C(=O)c2ccc(O)cc2)n1` it was 92.4% (inactive).

Take `NC1CCC(Nc2nc(NCc3cc(Cl)ccc3O)c3ncn(C4CCCC4)c3n2)CC1` (stereo not given): the growth was -41.1% (active). The figure for `COc1ccc2[nH]c(=O)c(/C=C/C(=O)c3ccccc3OC)cc2c1` is -2.46% (active).
